PubChem BioAssay (NCATS)
Records with an inconclusive call do not appear. Activity calls are given as the source filed them. Unless noted, calls follow the shape of the dose curve; as a rule, active = well fitted curve in the direction sought with a large enough effect; inconclusive = small, poorly fitted or top-dose-only effect, or another doubt; inactive = no such curve, though single readings can be large; an effect the other way counts as inactive or inconclusive.

What was measured:
[1] = qHTS for Inhibitors of Plasmodium falciparum (DD2) proliferation (AID 504314);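 also: parasite DNA measured by SYBR Green fluorescence after red cell lysis; plate controls were DMSO vehicle for no effect and artemisinin wells for full effect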
Outline: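 SYBR Green growth assay: 72 h compound exposure of infected red cells (2.5% hematocrit, 0.3% parasitemia), then lysis and overnight dye staining, fluorescence 485/535 nm. Values scaled between DMSO and 0.29 uM artemisinin controls.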

[2] = qHTS for Inhibitors of Plasmodium falciparum (GB4) proliferation (AID 504315);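 also: 0% = DMSO vehicle and -100% = 0.29 µM artemisinin control; nearly all actives have a fitted effect of over 50% in size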
Outline: (§1)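 Parasite growth measured as SYBR Green DNA fluorescence (ex 485, em 535 nm) after overnight lysis following 72 h culture at 37 °C, 0.3% parasitemia, 2.5% hematocrit. Values normalized against DMSO and 0.29 uM artemisinin controls, with plate-stack correction.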

[3] = qHTS for Inhibitors of Plasmodium falciparum (7G8) proliferation (AID 504316);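 also: series mostly up to about 6.7 µM; 0% = DMSO vehicle and -100% = 0.29 µM artemisinin full kill; nearly all actives have a fitted effect of over 65% in size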
Outline: as §1

[4] = qHTS for Inhibitors of Plasmodium falciparum (HB3) proliferation (AID 504318);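 also: 0% = DMSO vehicle and -100% = artemisinin control; nearly all actives have a fitted effect of over 60% in size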
Outline: as §1

[5] = qHTS for Inhibitors of Plasmodium falciparum (CP250) proliferation (AID 504320);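 also: plate controls were DMSO vehicle for no effect and 0.29 µM artemisinin control for full effect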
Outline: as §1

[6] = target: Atrial natriuretic peptide receptor 1 (Homo sapiens) (UniProt P16066); assay: Natriuretic polypeptide receptor (hNpr1) antagonism - Pilot CMLD screen (AID 1347052; calls by dose curve;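 also: HEK293 cells with hNpr1 stimulated by hNppA peptide at 0.1 nM; cGMP level read as GloSensor luciferase luminescence after agonist stimulation; series mostly up to about 9.2 µM; % is scaled to controls: 0 for no effect and ±100 for the full control effect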)
Chain of Atrial natriuretic peptide receptor 1 (Homo sapiens) (P16066 whole entry, looked up): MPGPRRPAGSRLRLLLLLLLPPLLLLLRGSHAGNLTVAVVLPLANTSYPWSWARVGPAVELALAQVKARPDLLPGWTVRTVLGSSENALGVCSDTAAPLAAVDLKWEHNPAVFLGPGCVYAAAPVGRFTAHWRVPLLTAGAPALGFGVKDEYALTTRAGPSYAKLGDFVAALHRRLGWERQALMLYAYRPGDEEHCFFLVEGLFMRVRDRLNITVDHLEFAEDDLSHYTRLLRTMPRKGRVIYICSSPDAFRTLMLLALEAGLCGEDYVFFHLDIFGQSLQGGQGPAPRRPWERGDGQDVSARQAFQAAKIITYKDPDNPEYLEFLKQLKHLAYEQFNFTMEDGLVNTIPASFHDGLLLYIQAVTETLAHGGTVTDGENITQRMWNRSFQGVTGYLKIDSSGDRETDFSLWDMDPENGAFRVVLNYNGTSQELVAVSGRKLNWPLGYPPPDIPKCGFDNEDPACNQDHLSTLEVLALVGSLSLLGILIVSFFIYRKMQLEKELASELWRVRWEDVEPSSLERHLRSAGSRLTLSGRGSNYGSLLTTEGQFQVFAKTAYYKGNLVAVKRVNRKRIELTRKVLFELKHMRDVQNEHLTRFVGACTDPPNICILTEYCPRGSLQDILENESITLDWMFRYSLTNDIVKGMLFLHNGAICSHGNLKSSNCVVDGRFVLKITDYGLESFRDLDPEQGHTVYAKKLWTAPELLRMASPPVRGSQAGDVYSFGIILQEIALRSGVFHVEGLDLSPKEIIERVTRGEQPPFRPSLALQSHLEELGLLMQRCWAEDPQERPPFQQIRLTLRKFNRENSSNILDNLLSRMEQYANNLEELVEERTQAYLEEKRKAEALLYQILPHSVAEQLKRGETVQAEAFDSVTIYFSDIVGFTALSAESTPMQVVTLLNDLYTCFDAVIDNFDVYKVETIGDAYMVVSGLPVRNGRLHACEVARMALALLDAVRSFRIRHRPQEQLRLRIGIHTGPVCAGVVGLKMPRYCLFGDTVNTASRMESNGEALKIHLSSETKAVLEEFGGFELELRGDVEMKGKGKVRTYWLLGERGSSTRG

CC[C@H](C)[C@@H](NC(=O)O[C@H]1C(=O)c2ccc(OC)cc2O[C@@H]1c1ccc2c(c1)OCO2)C(=O)OC
inactive: Potency [1] | Potency [2] | Potency [3] | Potency [4] | Potency [5] | Potency [6]

CCCCC1=CC2=C(c3ccco3)C(=O)C(C)(OC(=O)c3ccc(OC)cc3)C(=O)C2=CN1CCCOC(C)C (stereo not given)
inactive: Potency [1] | Potency [2] | Potency [3] | Potency [4] | Potency [5] | Potency [6]

COC(=O)CC=C[C@@H](C)[C@@H](C=NOC[C@@H](C)[C@H](OCc1ccccc1)C(C)C)NS(=O)(=O)c1ccc(C)cc1
inactive: Potency [1] | Potency [2] | Potency [3] | Potency [4] | Potency [5] | Potency [6]

COC(=O)c1ccc(CN2C(=O)C3(CC(C)=C[C@@H](C)O3)c3c(Br)cccc32)cc1 (stereo not given in full)
inactive: Potency [1] | Potency [2] | Potency [3] | Potency [4] | Potency [5] | Potency [6]

COC(=O)C1=C[C@]2(c3ccccc3C[C@H](OC)[C@@H]2C)[C@H]2C=C[C@H]1C2
inactive: Potency [1] | Potency [2] | Potency [3] | Potency [4] | Potency [5] | Potency [6]

COC(=O)CCCC1=CC2=CC(=O)C(C)(O)C(=O)C2=CO1 (stereo not given)
inactive: Potency [1] | Potency [2] | Potency [3] | Potency [4] | Potency [5] | Potency [6]

C#CCN1C(=O)[C@@]2(CC(C)=CC[C@@H](C)O2)c2ccccc21
inactive: Potency [1] | Potency [2] | Potency [3] | Potency [4] | Potency [5] | Potency [6]

COc1ccc2c(c1)C(=O)[C@H](OC(=O)Nc1ccc(OC(F)F)cc1)[C@@H](c1ccc(OC)c(Br)c1)O2
inactive: Potency [1] | Potency [2] | Potency [3] | Potency [4] | Potency [5] | Potency [6]

COc1ccc(-c2nc3c(c4c2C[C@H](c2ccccc2)OC4)CN(C(=O)Nc2cccc(C#N)c2)CC3)c(C)c1
inactive: activity, negative = inhibition [1] 2.23% [at 1.12 µM] | Potency [2] | Potency [3] | Potency [4] | Potency [5] | Potency [6]

COC(=O)C1=C(C(=O)OC)[C@@H]2Nc3ccccc3[C@@]23C[C@@H](C(=O)OC)N(C(=O)COCc2ccccc2)C3=N1
inactive: Potency [1] | Potency [2] | Potency [3] | Potency [4] | Potency [5] | Potency [6]

CCN1C(=O)[C@@H]2[C@H]3[C@H](O)[C@H](O)CC(=NOC[C@@H](O)COCc4ccco4)[C@@H]3CC[C@H]2C1=O
inactive: Potency [1] | Potency [2] | Potency [3] | Potency [4] | Potency [5] | Potency [6]

C=CCN1C=C2C(=O)C(C)(OC(=O)C3CCCC3)C(=O)C=C2C=C1c1ccsc1 (stereo not given)
inactive: Potency [1] | Potency [2] | Potency [3] | Potency [4] | Potency [5] | Potency [6]

CC=CCCN1C=C(C(=O)OCC)C(c2ccccc2)NC1=O (stereo not given)
inactive: Potency [1] | Potency [2] | Potency [3] | Potency [4] | Potency [5] | Potency [6]

C[C@@H]1C=CCCO[C@]12C(=O)N(Cc1ccc(F)cc1)c1cccc(Br)c12
inactive: Potency [1] | Potency [2] | Potency [3] | Potency [4] | Potency [5] | Potency [6]

CCOC(=O)NN=C1C[C@@H](O)[C@@H](O)[C@@H]2[C@H]3C(=O)N(c4cccc(Oc5ccccc5)c4)C(=O)[C@@H]3CC[C@@H]12
inactive: Potency [1] | Potency [2] | Potency [3] | Potency [4] | Potency [5] | Potency [6]
